Compounds with a hit are over-represented: about 1.2% of the library has one in this group of screens.
S1P2 blocker – S1P2 (human) receptor antagonism | O95136 | cell-based S1P2 antagonist assay, inhibition at 5 uM | inhibition, % at 5 µM | 97,000 compounds, 0.21% hits | AID 736; in the data active = inhibition above about 45%;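 also: CRE beta-lactamase reporter cells expressing human S1P2 stimulated with S1P; 0% = agonist at EC80 alone and 100% = agonist plus reference antagonist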
Target sequence (O95136 whole entry, looked up): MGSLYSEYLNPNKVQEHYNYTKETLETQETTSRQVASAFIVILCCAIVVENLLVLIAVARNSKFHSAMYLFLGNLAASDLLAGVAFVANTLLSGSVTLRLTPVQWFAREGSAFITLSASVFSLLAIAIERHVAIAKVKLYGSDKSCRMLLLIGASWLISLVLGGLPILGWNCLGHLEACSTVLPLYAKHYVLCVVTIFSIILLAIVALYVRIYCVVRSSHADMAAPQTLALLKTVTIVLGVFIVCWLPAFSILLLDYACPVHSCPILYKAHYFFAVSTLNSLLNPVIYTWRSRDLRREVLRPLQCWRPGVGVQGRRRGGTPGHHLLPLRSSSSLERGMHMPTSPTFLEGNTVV
GALR2 blocker – blocks the human galanin receptor 2; O43603; GALR2-expressing cells, antagonist mode; inhibition, % at 4 µM; 140,000 compounds, 0.39% hits; AID 828; in the data active = inhibition above about 27%;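 also: cells stimulated with galanin 1-16 at roughly its EC80; 0% = agonist challenge control and 100% = basal control without agonist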
S1P2 ag – activates the human S1P2 receptor. S1P2-expressing cell line, agonist reporter read-out. 97,000 compounds, 0.46% hits. activation, % at 4.5 µM. AID 729; in the data active = activation above about 16%;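 also: 0% = vehicle low control and 100% = maximal reference agonist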
GALR2 ag – agonists of human galanin receptor 2 (GALR2); O43603; GALR2-expressing cells, agonist activation read-out; activation, % (test concentration not listed); 140,000 compounds, 0.48% hits; in the data active = activation above about 5%, passing the limit was not always enough;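 also: 0% = vehicle buffer wells and 100% = reference agonist at full effect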
* hit, by the source's call; nt = no result shown.

SMILES | S1P2 blocker | GALR2 blocker | S1P2 ag | GALR2 ag
O=C(/C=C/Nc1ccc([N+](=O)[O-])cc1Br)c1cccc2ccccc12 | nt | 16 | nt | -2
CCOC(=O)N1CCN(C(=O)c2ccccc2NC(=O)c2ccc(F)cc2)CC1 | nt | -16 | nt | 1
CC(C)(C)NS(=O)(=O)c1ccc(NC(=O)C(Sc2ccccc2)c2ccccc2)cc1 (stereo unspecified) | 0 | 13 | -7 | -2
COc1ccc(/C=N\NC(=O)C2C(=O)NCC2c2ccccc2)cc1O (stereo unspecified) | -4 | -12 | -1 | 0
CCCCn1c(N)c(NCC(C)C)c(=O)[nH]c1=O | nt | -3 | nt | -1
Cc1nc2c(-c3ccc(F)cc3)c(C)nn2c(C)c1CCC(=O)N1CCN(c2ccc(F)cc2)CC1 | 17 | -2 | -3 | -1
CCN(CC)c1ccc2cc(S(=O)(=O)c3ccc(C)cc3)c(=O)oc2c1 | nt | 3 | nt | 6.0*
O=C1/C(=C/c2cccnc2)CCC/C1=C\c1cccnc1 | nt | 23 | nt | -1
Cc1cc(C)n(C(=O)CCCCCCCCC(=O)n2nc(C)cc2C)n1 | -8 | 1 | -4 | -4
CCOCCCNc1nc(=S)[nH]c2cc(OC)c(OC)cc12 | 27 | 4 | 449* | -1
CCOC(=O)c1c(C)n(C)c2cc(-c3ccc(C)cc3)c(O)cc12 | nt | -9 | nt | 5.3*
COc1ccc(S(=O)(=O)N2CCc3ccccc32)cc1C(=O)OCc1nnc(-c2ccccc2)o1 | -19 | -1 | -1 | -2
Cc1cc(N2CCN(c3nc4ccccc4s3)CC2)n2ncnc2n1 | 51* | 19 | 2 | -1
c1ccc(-c2c3ccccc3nc3[nH]c4ccccc4c23)cc1 | nt | -5 | nt | 5.0*
Cc1cc(Nc2ccc(Cl)cc2)nc(NCc2ccccc2)n1 | nt | 12 | nt | 3
CC(C)c1nnc(NC(=O)CCC(=O)N2CCN(C3c4ccccc4-c4ccccc43)CC2)s1 | nt | -7 | nt | 1
O=C(CSc1nc2ccccc2s1)N1c2ccccc2Sc2ccc(Cl)cc21 | 0 | 1 | -1 | -2
O=C(c1ccccc1)C(CCC(CN1CCOCC1)C(=O)c1ccccc1)CN1CCOCC1 (stereo unspecified) | 53* | 8 | -6 | 0
CCOC(=O)c1[nH]c2ccc(F)cc2c1NC(=O)c1cc(OC)c(OC)c(OC)c1 | -33 | 6 | 18* | -1
O=C(OCc1cnc(Cl)s1)c1ccccc1Cl | 15 | 0 | -2 | -2
O=C(N/N=C/c1c[nH]c2ccccc12)c1[nH]c2ccc(Br)cc2c1-c1ccccc1 | nt | 13 | nt | 8.1*
NS(=O)(=O)c1ccc(CCNc2ncnc3sccc23)cc1 | 26 | 3 | -7 | -2
c1ccc2nc3c(nc2c1)[nH]c1ccccc13 | nt | 10 | nt | -1
O=C1c2cccc3c(N4CCCCC4)ccc(c23)C(=O)N1c1ccc(Cl)cn1 | 51* | 9 | -6 | -1
COc1cccc(Nc2nc(-c3ccc4c(c3)OCCO4)cs2)c1 | 1 | -2 | 41* | -3
SMILES | S1P2 blocker | GALR2 blocker | S1P2 ag | GALR2 ag
COc1cc2c(cc1OC)CN(c1ccc([N+](=O)[O-])cc1C#N)CC2 | nt | 4 | nt | -1
c1cncc(CNc2cccc(-c3nc4ccccc4[nH]3)c2)c1 | nt | 5 | nt | 1
CC(C)C(NC(=S)NCc1ccccc1)C(=O)O (stereo unspecified) | -21 | -20 | -1 | -1
CCCCC(CC)Cn1c2nc3ccccc3nc2c2c(=N)oc(C)nc21 (stereo unspecified) | -211 | 3 | 0 | -1
COc1cccc2oc(-c3ccco3)cc(=O)c12 | nt | 7 | nt | -2
CCCN1CCC(NC(=O)Nc2ccc(OC)c(OC)c2)CC1 | -2 | -10 | 35* | 0
CCC(=O)N(CCCN(C)C)c1nc(-c2cc(OC)ccc2OC)cs1 | 3 | 6 | -4 | -1
O=[N+]([O-])c1ccc(N/N=C/c2cn(-c3ccccc3)nc2-c2ccccc2)cc1 | 67* | -3 | -6 | 0
O=C(Nc1ccc(-c2nc3ncccc3o2)cc1)c1ccc(Br)o1 | 54* | -14 | -1 | 3
CC1=C(C(=O)OC(C)C)C(c2cccc([N+](=O)[O-])c2)n2c(cc(=O)[nH]c2=S)N1 (stereo unspecified) | nt | -9 | nt | 0
Cc1ccc(C)c(NC(=S)NC(NC(=O)Cc2cccc3ccccc23)C(Cl)(Cl)Cl)c1 (stereo unspecified) | 18 | 0 | 26* | 1
CCn1c(C)cc(/C=C2/NC(=O)N(CC(=O)Nc3cccc(C)c3)C2=O)c1C | nt | -10 | nt | 8.0*
CCOc1cccc2sc(Nc3nc4ccc(NC(C)=O)cc4s3)nc12 | nt | 6 | nt | 8.1*
COc1cc2c(cc1OC)C1=C(C#N)CC/C(=N\S(=O)(=O)c3ccccc3)N1CC2 | -51 | -4 | 49* | -1
Cc1ccc2nc3c(cc(C(=O)NCCCn4ccnc4)n3C)c(=O)n2c1 | -20 | 8 | 5 | 0
O=[N+]([O-])c1ccccc1N/N=C/c1c[nH]c2ccccc12 | 4 | 9 | -3 | -2
Cc1[nH]n(-c2ccc(F)cc2)c(=O)c1C=Nc1ccc(S(=O)(=O)N(C)C)cc1 | nt | 15 | nt | -1
O=c1oc2ccccc2cc1-c1nc2c(s1)CCCC2 | -6 | 17 | 16* | 17*
O=C(COc1ccc(Cl)cc1Br)NNC(=O)C(=O)N1CCCCC1 | -12 | 3 | -5 | 21*
Cc1ccc(NC2=C/C(=N/S(=O)(=O)c3cccs3)c3ccccc3C2=O)cc1 | nt | 3 | nt | 2
COC(=O)COC(=O)c1ccc(-n2nnnc2SC)cc1 | 25 | 5 | -3 | -2
C=CCn1c(=N)c(C#N)cc2c(=O)n3ccccc3nc21 | -58 | -7 | 9 | 6
CC(C)OCCCn1c(=NC(=O)c2ccncc2)c(C#N)cc2c(=O)n3ccccc3nc21 | -54 | -23 | 41* | 12*
COc1cc2nc(SCc3ccc(C(F)(F)F)cc3)n(Cc3cccs3)c(=N)c2cc1OC | 10 | 2 | 16* | -2
CC1(C)c2ccccc2N2CCC(=O)NC21/C=C/c1ccco1 (stereo unspecified) | 0 | -5 | -4 | 6.1*
SMILES | S1P2 blocker | GALR2 blocker | S1P2 ag | GALR2 ag
N#CCCS(=O)(=O)c1nnnn1-c1ccccc1 | 64* | 59* | -11 | -5
CCCCCCOC(=O)C(C#N)c1nc2ccccc2nc1N1CCOCC1 (stereo unspecified) | 66* | -2 | -1 | -1
CCC(=O)Nc1nc2ccc(NC(C)=O)cc2s1 | 5 | -19 | -10 | -2
O=C(Nc1nc(-c2cccs2)c(-c2cccs2)s1)C1CCCC1 | nt | 12 | nt | -2
O=C(O)c1cccc2cccnc12 | 17 | 7 | -4 | -3
CCOc1cc2c(C#N)c(N3CCNCC3)nc(N)c2c(N)n1 | -57 | 3 | 20* | -3
COc1ccc(N=C2S/C(=C\c3ccc(N4CCOCC4)o3)C(=O)N2CCc2c[nH]c3ccccc23)cc1 | 48* | 15 | -4 | 2
COc1cc(OC)c(-c2nnc(-c3ccc(OC)c(OC)c3OC)o2)cc1OC | -12 | -5 | 16* | 0

Bioassay records: PubChem, The Scripps Research Institute Molecular Screening Center
